Assay outcomes: PubChem BioAssay, several laboratories
A selection: hits, their analogues and other compounds. The true share with any hit is near 6.6%.
MPTP inh: inhibitors of mitochondrial permeability transition pore. isolated mouse mitochondria, Ca2+ swelling absorbance, 30 min. inhibition, % at 10 µM. 360,000 compounds, 1.4% hits;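 active = inhibition of 50% or more, scaled per plate between neutral and stimulator controls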;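 note: 0% = DMSO wells given calcium and 100% = 1 mM EGTA wells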
GRIN3A LBD mod: modulates the human NR3A ligand-binding domain; NR3A LBD differential scanning fluorimetry, Tm shift; 0% = protein alone, 100% = glycine-bound protein; Tm shift relative to glycine control, % at 25 µM; 340,000 compounds, 2.5% hits; AID 1259313;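 active = melting temperature shift of at least 10% of the positive control shift, at one fixed dose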
CSC inhib: cancer stem cell inhibition; AID 2717; inhibition, % at 7.5 µM; 300,000 compounds, 1.1% hits; cancer stem cell-like cells viability, luminescence; in the data active = inhibition above about 75%; inconclusive = no clear call, values can overlap the other calls; tested in HMLE shEcad cells
Gli-Sufu block: Gli-Sufu pathway antagonism; Sufu-KO-LIGHT fibroblasts, Gli luciferase reporter luminescence; inhibition, % at 5 µM; 340,000 compounds, 0.74% hits; AID 588413;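 active = inhibition above about 55%, limit read from the data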;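 note: 0% = DMSO-treated cells and 100% = wells with medium but no cells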
Mdm2 MdmX PPI: human Mdm2/MdmX binding inhibition; O15151+Q00987; SaOS-2 split-luciferase Mdm2/MdmX complementation, luminescence; inhibition, % at 8 µM; 330,000 compounds, 3% hits; AID 485346;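 active = inhibition of at least 50% at 8 µM in the primary screen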
Beta apoptosis: blocks beta cell apoptosis | protection from apoptosis, % (no concentration beside the values) | INS-1E cytokine-induced death, ATP luminescence, 48 h; percent of positive-control rescue, neutral wells zero | AID 435005 | 300,000 compounds, 0.8% hits;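 active = Every replicate reaches about 75%, or at least half do and their mean reaches it too, limit read from the data; inconclusive = At least half of replicates reach the limit but their mean does not; inactive = Under half of replicates reach the limit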;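 note: 0% = cytokine-treated negative control wells and 100% = positive control rescue; higher means more ATP so stronger rescue from cytokine killing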
Mdm2 MdmX conf: human Mdm2/MdmX binding inhibition, confirmed; shares compounds with Mdm2 MdmX PPI; luminescent assay; inhibition, % at 8 µM; 10,000 compounds, 55% hits; AID 489028; in the data active = inhibition above about 40%
FLuc counter: counter-screen for Mdm2/MdmX inhibitors: full-length luciferase; shares compounds with Mdm2 MdmX PPI; SaOS-2 full-length luciferase counterscreen, luminescence; inhibition, % at 8 µM; 6,200 compounds, 77% hits; AID 504607;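 active = mean inhibition at 8 µM reaching about 37%, which flags the compound as non-specific, limit read from the data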;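 note: p53-null SaOS-2 cells with luciferase driven by a doxycycline-inducible promoter; compound on cells about two nights before reading with doxycycline added after day one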
Numbers without * were called inactive.

How did C=CC[C@@H](CC(=O)N[C@@H](CO)Cc1ccccc1)C(=O)N[C@H](COC(=O)[C@@H](CC=C)Cc1ccc(F)cc1)Cc1ccccc1 do in these assays?
MPTP inh: -1.0; GRIN3A LBD mod: -3.3; CSC inhib: -16.7; Gli-Sufu block: 0.1; Mdm2 MdmX PPI: 52.7*; Beta apoptosis: -9.2; Mdm2 MdmX conf: 35.5; FLuc counter: 55.0*

How did Cc1ccc2[nH]c(CN3CCC(CO)(CC4CCCCO4)CC3)c(C)c2c1 (centres undefined) do in these assays?
MPTP inh: 7.5; GRIN3A LBD mod: -1.9; CSC inhib: 20.7; Gli-Sufu block: 25.7; Mdm2 MdmX PPI: 53.0*; Beta apoptosis: -3.0; Mdm2 MdmX conf: 29.9

What do the screens show for `CCN1C(=O)c2cccc3c(NC(=O)c4ccc(OC)c(OC)c4)ccc1c23`?
MPTP inh: -0.8; GRIN3A LBD mod: -2.0; CSC inhib: -0.6; Gli-Sufu block: 7.3; Mdm2 MdmX PPI: 53.9*; Mdm2 MdmX conf: 24.0

What do the screens show for `COc1cccc(-n2nc(C#N)c(Cl)cc2=O)c1`?
MPTP inh: 0.2; GRIN3A LBD mod: -1.1; Gli-Sufu block: 2.9; Mdm2 MdmX PPI: 100.3*; Mdm2 MdmX conf: 100.2*; FLuc counter: 51.2*

How did CCC(CC)COC(=O)C1=C(C)NC(=O)NC1c1ccccc1Br (centres undefined) do in these assays?
MPTP inh: 9.0; GRIN3A LBD mod: 3.0; CSC inhib: 9.1; Gli-Sufu block: -4.1; Mdm2 MdmX PPI: -3.8; Beta apoptosis: -3.2

What do the screens show for `COc1ccc(-c2cc3c(=O)n(CC(=O)NCc4ccc(F)cc4)ncn3n2)cc1`?
MPTP inh: -0.6; GRIN3A LBD mod: -0.2; CSC inhib: 16.5; Gli-Sufu block: -78.0; Mdm2 MdmX PPI: 86.0*; Beta apoptosis: 32.1; Mdm2 MdmX conf: 21.3

What do the screens show for `CCCCN1/C(=C/c2cccc[n+]2C)Sc2cc(NC(C)=O)ccc21`?
MPTP inh: -0.5; GRIN3A LBD mod: 0.2; CSC inhib: -10.9; Gli-Sufu block: 10.1; Mdm2 MdmX PPI: 10.0; Beta apoptosis: 25.2

How did CCOC1=C2[C@@H](CN(S(=O)(=O)c3ccc(C)cc3)[C@H]2c2ccccc2Cl)[C@H]2C(=O)N(Cc3ccccc3)C(=O)[C@H]2C1 do in these assays?
MPTP inh: 1.1

How did O=c1cc(-c2c(F)c(F)c(F)c(F)c2F)oc2c(F)c(F)c(F)c(F)c12 do in these assays?
CSC inhib: 101.0*; Mdm2 MdmX PPI: 100.4*; Beta apoptosis: 106.8*; Mdm2 MdmX conf: 98.7*; FLuc counter: 0.6

What do the screens show for `CCc1nc(SCC(=O)N2CC(=O)Nc3ccccc32)c2c(C)c(C)sc2n1`?
MPTP inh: 1.3; GRIN3A LBD mod: -1.3; CSC inhib: 3.8; Gli-Sufu block: 10.0; Mdm2 MdmX PPI: 38.5; Beta apoptosis: 19.8

What do the screens show for `Cc1cc(-n2c(SCC(=O)Nc3ccc(Br)cc3)nc3n[nH]c(C)c3c2=N)ccc1Cl`?
MPTP inh: 2.6; GRIN3A LBD mod: 19.8*; CSC inhib: 55.8; Gli-Sufu block: -3.5; Mdm2 MdmX PPI: 85.9*; Beta apoptosis: 33.0; Mdm2 MdmX conf: 43.0*; FLuc counter: 63.9*

Results for CC(C)(C)c1cc(NC(=O)CCl)n(-c2ccccc2)n1 ?
MPTP inh: 0.2; GRIN3A LBD mod: -2.9; CSC inhib: 15.5; Gli-Sufu block: -0.9; Mdm2 MdmX PPI: 78.7*; Beta apoptosis: -15.2; Mdm2 MdmX conf: 58.0*; FLuc counter: 24.1

How did C/C(=N\NC(=O)CN1CCN(c2ccc(F)cc2)CC1)c1ccco1 do in these assays?
MPTP inh: 2.8; GRIN3A LBD mod: -0.6; CSC inhib: 8.6; Gli-Sufu block: 6.8; Mdm2 MdmX PPI: -4.2; Beta apoptosis: 4.7

Results for CCCSc1ncnc2[nH]ncc12 ?
MPTP inh: -0.1; GRIN3A LBD mod: -4.4; Gli-Sufu block: -0.1

What do the screens show for `Cn1nc(-c2ccc(N3CCCCC3)c(NC(=O)c3ccco3)c2)c2ccccc2c1=O`?
MPTP inh: -2.4; GRIN3A LBD mod: 0.6; CSC inhib: 25.3; Gli-Sufu block: 12.8; Mdm2 MdmX PPI: 88.0*; Beta apoptosis: 17.2; Mdm2 MdmX conf: 43.5*; FLuc counter: 40.9*

What do the screens show for `CN1CCN(CCC(=O)N2c3ccccc3Sc3ccc(Cl)cc32)CC1`?
MPTP inh: -2.0; GRIN3A LBD mod: -0.4; CSC inhib: 0.9; Gli-Sufu block: 5.0; Mdm2 MdmX PPI: 30.1; Beta apoptosis: -2.8

Results for CCc1ccc(/C=C2\SC(=S)N(CCCC(=O)Nc3nccs3)C2=O)cc1 ?
MPTP inh: 3.4; GRIN3A LBD mod: -8.7; Gli-Sufu block: 49.8; Mdm2 MdmX PPI: 26.1

What do the screens show for `Cc1ccc(NC(=S)NC2CCCCC2)cc1S(=O)(=O)N(C)C`?
MPTP inh: 20.0; GRIN3A LBD mod: -2.6; CSC inhib: 5.6; Gli-Sufu block: 16.2; Mdm2 MdmX PPI: -29.3; Beta apoptosis: 0.5

Results for COc1ccc(OC)c(C2C(C(=O)c3ccccc3)=C(C)Nc3nc4ccccc4n32)c1 (centres undefined) ?
MPTP inh: 0.6; GRIN3A LBD mod: -2.7; CSC inhib: 4.0; Gli-Sufu block: 14.3; Mdm2 MdmX PPI: 98.3*; Mdm2 MdmX conf: 76.4*; FLuc counter: 80.3*

What do the screens show for `Cc1ccc(-n2nnnc2SCC(=O)Nc2ncc(Cc3ccccc3Cl)s2)cc1`?
MPTP inh: -2.8; GRIN3A LBD mod: 1.8; Gli-Sufu block: -11.5; Mdm2 MdmX PPI: 58.8*; Beta apoptosis: -3.0; Mdm2 MdmX conf: -24.4

How did CN(C)CC/C=C1/c2ccccc2Sc2c(O)cc(Cl)cc21 do in these assays?
MPTP inh: 1.2; GRIN3A LBD mod: -23.4; CSC inhib: -6.2; Gli-Sufu block: 5.0; Mdm2 MdmX PPI: 43.1; Beta apoptosis: -2.9

Results for CC(C)(C)c1ccc(Oc2ccc(NC(=O)c3ccco3)cn2)cc1 ?
MPTP inh: 8.3; GRIN3A LBD mod: -0.1; CSC inhib: 99.2*; Gli-Sufu block: 15.8; Mdm2 MdmX PPI: 56.1*; Beta apoptosis: 75.2*; Mdm2 MdmX conf: 39.2; FLuc counter: 69.2*

How did O=c1[nH]c(CSc2nc3ccccc3s2)nc2ccccc12 do in these assays?
MPTP inh: 0.8; GRIN3A LBD mod: 1.1; CSC inhib: -18.4; Gli-Sufu block: -23.8; Mdm2 MdmX PPI: -22.7; Beta apoptosis: 2.9
